Data taken from PubChem BioAssay (NCI).
About 79,000 compounds went through this panel and 15% of them were active in at least one assay; those are over-represented in the sample as a whole. Unmarked numbers belong to inactive results. The source made the active and inactive calls. Rule as the data show it: active = growth inhibition above about 70%; inactive = the rest.

Tests used:
[1] = NCI Yeast Anticancer Drug Screen. Data for the rad50 strain (AID 155);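 also: 0% = growth of vehicle-only cultures of the same strain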; settings: S. cerevisiae rad50 strain growth inhibition; at 50.0 µM; hits give high values
Outline: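 Readout: growth inhibition relative to vehicle-treated cultures. Compound exposure was carried out in a genetically defined yeast strain deficient in DNA damage repair.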

[2] = NCI Yeast Anticancer Drug Screen. Data for the mec2-1 strain (AID 157); settings: S. cerevisiae mec2-1 strain, at 50.0 µM, hits give high values
Outline: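 Growth inhibition is read against vehicle-treated controls after compound exposure of the mec2-1 yeast strain, which is defective in DNA damage repair or cell cycle control.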

[3] = NCI Yeast Anticancer Drug Screen. Data for the sgs1 mgt1 strain (AID 161);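 also: 0% = growth of cultures given vehicle only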; settings: S. cerevisiae sgs1 mgt1 strain, at 50.0 µM, hits give high values
Outline: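 Compounds are added to genetically altered yeast, and growth is compared with cultures given vehicle alone to give percent inhibition.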

[4] = NCI Yeast Anticancer Drug Screen. Data for the cln2 rad14 strain (AID 165);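 also: 0% = growth equal to vehicle treated cultures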; settings: S. cerevisiae cln2 rad14 strain, at 50.0 µM, hits give high values
Outline: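 Growth inhibition, relative to vehicle-treated controls, is the read-out. The test organism is a yeast strain with defined genetic alterations, cln2 rad14.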

[5] = NCI Yeast Anticancer Drug Screen. Data for the bub3 strain (AID 167); settings: S. cerevisiae bub3 mutant strain, at 50.0 µM, hits give high values
Outline: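 Readout: yeast growth inhibition, expressed relative to vehicle-only wells. The test organism is a mutant strain from a panel with lesions in DNA repair or checkpoint genes.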

[6] = NCI Yeast Anticancer Drug Screen. Data for the mlh1 rad18 strain (AID 175); settings: S. cerevisiae mlh1 rad18 strain growth inhibition; at 50.0 µM; hits give high values
Outline: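 Cells of a genetically altered yeast strain, deficient in DNA damage repair, were treated with compound. Their growth was then compared with that of vehicle-treated cultures to give inhibition.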

Row | Compound | growth inhibition [1] | growth inhibition [2] | growth inhibition [3] | growth inhibition [4] [%] | growth inhibition [5] | growth inhibition [6] [%]
1 | O=C(NCCCC1NC(=O)/C(=C(O)/C=C/C=C/c2ccccc2)C1=O)OCc1ccccc1 (stereo unspecified) | 38.4% | -1.65% | 17.1% | -2.75 | 0.25% | 21.8
2 | Nc1nnnn1-c1cccc(Cl)c1 | 7.5% | 0.35% | 1.6% | -18.8 | -2.4% | 10.6
3 | CSc1c(C)n([O-])c2ccccc2[n+]1=O | 23.1% | 26.1% | 8.85% | -20.5 | 26.1% | 5.4
4 | Nc1nc(C(F)(F)F)nc(N)c1N | 7.6% | 11% | 15.1% | 3.2 | -5.95% | 14.6
5 | COC(=O)Nc1nc2c(OC)c(OC)c(OC)cc2[nH]1 | -5.15% | -6.75% | -3.95% | -17.9 | -18.6% | -17.1
6 | CC1CC(Cc2ccccc2CC2CC(C)OC2=O)C(=O)O1 (stereo unspecified) | 6.95% | 12.6% | -0.1% | 10.8 | 10.8% | 22.9
7 | CC(=O)Nc1cc2cc(NC(=O)C(Cl)(Cl)Cl)ccc2oc1=O | -24.3% | -17.4% | -4.65% | 0.55 | -11.7% | -24.6
8 | Nc1cc([N+](=O)[O-])cc(S(=O)(=O)O)c1O | -5.15% | -2.95% | -14.2% | -65.8 | 7.45% | -26
9 | CC(CCc1cccc2ccccc12)C(=O)O (stereo unspecified) | 29.6% | 30.4% | 28.9% | 26.1 | 30.3% | 43.3
10 | COc1cc(C2c3cc4c(cc3OC(NC3CCCCC3)C2C)OCO4)cc(OC)c1OC (stereo unspecified) | -0.35% | -9.4% | -2.4% | 27.8 | 24.6% | -20.9
11 | O=C(NCCCCCCCCCCNC(=O)C12CC3CC(CC(C3)C1)C2)C12CC3CC(CC(C3)C1)C2 | -1.5% | -5.15% | 2.3% | 14.7 | -2.1% | -14.5
12 | C/C(=N/N(C)C)c1ccc(C)cc1 | 20.3% | -5.75% | 3.25% | -26.9 | 0.6% | 12.5
13 | c1ccc(C[n+]2cccc3ccccc32)cc1 | 1.75% | -29.6% | -7.1% | 6.25 | -1.95% | -12.2
14 | CS(=O)(=O)OC1C(OCc2ccccc2)OC(CO)C(O)C1O (stereo unspecified) | -6.1% | 2.15% | -10.1% | -55.6 | -1.6% | 0.55
15 | Cc1ccc2sc3nc4ccccc4nc3c2c1 | 12.1% | 3.5% | -1.95% | -4.25 | 5.8% | -1.25
16 | Nc1ccc2ccsc2c1 | 1.6% | -22.7% | 26.2% | 17.1 | 12.9% | 35.5
17 | CN1CCC(CO)CC1 | -12.8% | -2.7% | -2.65% | 9.05 | 11.8% | -8.4
18 | Cc1ccc(S(=O)(=O)C2c3nc4ccccc4cc3-c3nc4ccccc4nc32)cc1 (stereo unspecified) | -10.8% | -13.2% | -17.8% | -81.8 | 7.95% | -14.9
19 | COc1ccccc1NC(=O)C(=O)C1C(=O)Nc2ccccc2S1=O (stereo unspecified) | -14.3% | -21.1% | -44.6% | 2.45 | -41% | -45.5
20 | CN(c1nc(=[N+](C)C)ss1)C1CCCCC1 | 9.4% | 17.2% | 16.1% | -39.5 | -12.8% | 15.2
21 | C(=N\N=C\c1ccccn1)/c1ccccn1 | 9.65% | -6.95% | 5.5% | 4.8 | -3.7% | 26.2

Row | Compound | growth inhibition [1] | growth inhibition [2] | growth inhibition [3] | growth inhibition [4] [%] | growth inhibition [5] | growth inhibition [6] [%]
22 | CCOC(=O)c1ncn2c1[nH]c(=O)c1ccccc12 | -6.95% | -16.6% | -8.9% | 1.2 | -9.5% | -10.6
23 | CCCCCOC(=O)Nc1ccc(OCC)cc1 | -9.15% | -4.95% | -3.15% | -21.9 | -1.3% | -4.25
24 | c1ccc(CCCCc2ccccn2)cc1 | 32% | -13.1% | 31.6% | 0.2 | 27.4% | 25
25 | O=C(NCC1CC1)NC(=O)c1c(F)cccc1Cl | -1.2% | -13% | 12.6% | 20.8 | 36.6% | 9.65
26 | Cc1ccc2nc(-c3ccc(N)cc3)sc2c1S(=O)(=O)O | 3.3% | 2.15% | 6.8% | 2.45 | 2.3% | 5.65
27 | CC1=C(C(=O)NNC(=O)CC#N)CC(C(=O)NNC(=O)CC#N)=C(C)N1 | -27.7% | -43.8% | -20.8% | -24.6 | -27.4% | -0.05
28 | CN(c1ccccc1)S(=O)(=O)c1cccc([N+](=O)[O-])c1 | -25.3% | -44.5% | 0% | -9.5 | 24.3% | -1.55
29 | COC(=O)C(Cc1nc2ccc(Cl)cc2[nH]c1=O)C(=O)C(=O)Nc1cc(C)ccc1C (stereo unspecified) | -19.2% | 4.85% | -33% | -35.6 | -26.4% | 14.5
30 | COc1cc(C)nc2ccc(C(=O)c3ccccc3)cc12 | 31% | 6.1% | 31.6% | 17.5 | 10.4% | 48
31 | CC(=O)OCC(=O)C1(O)C(C)CC2C3CCC4CC(=O)CCC4(C)C3=CCC21C (stereo unspecified) | 43.1% | -16.6% | 0.65% | -2.95 | 26.1% | 23.8
32 | CC1(C)CS(=O)(=O)CC(C)(C)C(=O)C1=O | -25.6% | -19% | -15% | 5.45 | -6% | -3.4
33 | O=C(c1ccccc1)c1cc(Cl)ccc1NCC(O)COc1ccc(Cl)cc1 (stereo unspecified) | -12.8% | 7.05% | -33% | -12.6 | -0.45% | -10.1
34 | OCc1c(CO)c(-c2ccc(Cl)cc2)n2c1CCC2 | 29.4% | -15% | 8.4% | 29.2 | -6.35% | 34.5
35 | CC(=O)C(C)(C)Cc1cc(C(C)(C)CC=O)on1 | -2.25% | -0.8% | -12.4% | 5.35 | 29.1% | 4.95
36 | COc1ccc(/C=C/C(=O)N(C)C)cc1 | 3.1% | 5.65% | -0.15% | 12.4 | -2.5% | -3.05
37 | COc1ccccc1NC(=O)Nc1ccccc1 | 1.9% | -4.3% | 3.7% | -23.5 | -4.65% | 0.3
38 | c1ccc(Sc2nc(Sc3ccccc3)nc(Sc3ccccc3)n2)cc1 | -23.9% | -16.4% | -15.2% | 17.9 | -20.1% | -31.7
39 | CSc1ccc([C@@H](O)[C@H](CO)NC(=O)C(Cl)Cl)cc1 | 72.9% (active) | 90.2% (active) | 88.4% (active) | 31.6 | 74.1% (active) | 47.6
40 | Cc1ccc(S(=O)(=O)NNS(=O)(=O)c2ccc(C)cc2)cc1 | 5% | 9.6% | 26.9% | -5.95 | 12.7% | 17.2
41 | O=C(NC(=S)Nc1ccsc1)c1ccccc1 | 14.6% | 0.7% | 2.6% | 8.85 | -2.15% | -6.35
